“And” between values parts separate entries of the source, which are not always exact repeats. Equal values may be shown once. Compounds without any hit were thinned out: in the full panel of roughly 83,000, 20% have a hit.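 Interpretation: 100, growth as untreated; towards 0, rising growth inhibition; 0, no net growth; 0 to -100, cell death. Compounds scoring below 10 were considered active.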 The source made the active and inactive calls.
Experiments:
Assay in all cases: NCI-60 one-dose screen, 48 h (100 = growth as untreated, 0 = no growth, -100 = all killed)
Details in all cases: 10 µM unless noted
SK-MEL-2 melanoma = system: SK-MEL-2 melanoma
EKVX NSCLC = system: EKVX NSCLC
SN12C renal = system: SN12C renal
UO-31 renal = system: UO-31 renal
TK-10 renal = system: TK-10 renal
ACHN renal = system: ACHN renal
CAKI-1 renal = system: CAKI-1 renal
CCRF-CEM leukemia = system: CCRF-CEM leukemia
MOLT-4 leukemia = system: MOLT-4 leukemia
SR leukemia = system: SR leukemia
RPMI-8226 leukemia = system: RPMI-8226 leukemia
OVCAR-8 ovarian = system: OVCAR-8 ovarian
OVCAR-5 ovarian = system: OVCAR-5 ovarian
OVCAR-4 ovarian = system: OVCAR-4 ovarian
SK-OV-3 ovarian = system: SK-OV-3 ovarian
IGROV1 ovarian = system: IGROV1 ovarian
OVCAR-3 ovarian = system: OVCAR-3 ovarian
HS 578T breast = system: HS 578T breast
NCI/ADR-RES ovarian = system: NCI/ADR-RES ovarian
A498 renal = system: A498 renal

SMILES | growth (SK-MEL-2 melanoma) | growth (EKVX NSCLC) | growth (SN12C renal) | growth (UO-31 renal) | growth (TK-10 renal) | growth (ACHN renal) | growth (CAKI-1 renal) | growth (CCRF-CEM leukemia) | growth (MOLT-4 leukemia) | growth (SR leukemia) | growth (RPMI-8226 leukemia) | growth (OVCAR-8 ovarian) | growth (OVCAR-5 ovarian) | growth (OVCAR-4 ovarian) | growth (SK-OV-3 ovarian) | growth (IGROV1 ovarian) | growth (OVCAR-3 ovarian) | growth (HS 578T breast) | growth (NCI/ADR-RES ovarian) | growth (A498 renal)
O=C1C(=C(O)c2ccccc2)C(=O)c2ccccc21 | 105% (inactive) | 104% (inactive) | 102% (inactive) | 85.5% (inactive) | 111% (inactive) | 103% (inactive) | 92.9% (inactive) | 73.7% (inactive) | 116% (inactive) | 115% (inactive) | 94.3% (inactive) | 105% (inactive) | 104% (inactive) | 101% (inactive) | 101% (inactive) | 106% (inactive) | 109% (inactive) | 120% (inactive) | 108% (inactive) | –
O=C(NNC(=S)Nc1ccccc1)c1ccncc1 | 94.3% (inactive) | 117% (inactive) | 109% (inactive) | 84% (inactive) | 102% (inactive) | 103% (inactive) | 133% (inactive) | 93.7% (inactive) | 104% (inactive) | 99.2% (inactive) | 96.8% (inactive) | 104% (inactive) | 107% (inactive) | 116% (inactive) | 118% (inactive) | 106% (inactive) | 114% (inactive) | 132% (inactive) | 105% (inactive) | –
Cn1cc(C2=C(c3cccc4ccccc34)C(=O)NC2=O)c2cc(Br)ccc21 | 111% (inactive) | 88.5% (inactive) | 95.2% (inactive) | 80.8% (inactive) | 101% (inactive) | 80.6% (inactive) | 69.2% (inactive) | – | 77.1% (inactive) | 60.8% (inactive) | 121% (inactive) | 95.9% (inactive) | 126% (inactive) | 124% (inactive) | 90.3% (inactive) | 94.9% (inactive) | 104% (inactive) | 82% (inactive) | 92.2% (inactive) | –
CNC(=O)c1cc(Oc2ccc3nc(NC(=O)Nc4ccc(C(F)(F)F)cc4)sc3c2)ccn1 | 92.9% (inactive) | 53.5% (inactive) | 71.1% (inactive) | 65% (inactive) | 55.3% (inactive) | 73.4% (inactive) | 92% (inactive) | 68.1% (inactive) | 73.3% (inactive) | 70.6% (inactive) | 70.4% (inactive) | 48.5% (inactive) | 93.9% (inactive) | 37.7% (inactive) | 105% (inactive) | 70.9% (inactive) | 24% (inactive) | 30% (inactive) | 58.4% (inactive) | –
CC/C(=C(/c1ccc(Cl)cc1)c1ccc(OCCN2CCOCC2)cc1)c1ccccc1 | 93.7% (inactive) | 85.1% (inactive) | 95.8% (inactive) | 86.4% (inactive) | 108% (inactive) | 98.3% (inactive) | 69.4% (inactive) | 83.9% (inactive) | 86% (inactive) | 85.1% (inactive) | 80.3% (inactive) | 91.6% (inactive) | 100% (inactive) | 100% (inactive) | 116% (inactive) | 108% (inactive) | 96% (inactive) | 99.2% (inactive) | 103% (inactive) | –
Cc1c(O)c(O)cc2c3c(oc12)CC(c1ccc2c(c1)OCO2)CC3=O (configuration not stated) | 83.8% (inactive) | 79% (inactive) | 94.9% (inactive) | 56% (inactive) | 115% (inactive) | 75.9% (inactive) | 98.6% (inactive) | – | 84.4% (inactive) | 75.6% (inactive) | 87.5% (inactive) | 94.8% (inactive) | 113% (inactive) | 89.4% (inactive) | 85.4% (inactive) | 38.6% (inactive) | 86.4% (inactive) | 92.2% (inactive) | 90.3% (inactive) | 102% (inactive)
COc1cc(NS(=O)(=O)C(C)C)cc(-c2cc(-c3ccc(N4CCNCC4)cc3)cnc2N)c1 | 117% (inactive) | 109% (inactive) | 64.6% (inactive) | 70% (inactive) | 115% (inactive) | 93.2% (inactive) | 87.1% (inactive) | 66.7% (inactive) | 37.2% (inactive) | 54.1% (inactive) | 80% (inactive) | 96.6% (inactive) | 73.2% (inactive) | 95.9% (inactive) | 96.9% (inactive) | 36.9% (inactive) | 90.8% (inactive) | 65.4% (inactive) | 111% (inactive) | –
N=C(N)c1ccc(-c2ccc(-c3ccc(Cl)c(Cl)c3)s2)cc1 | 107% (inactive) | 72.4% (inactive) | 14.3% (inactive) | 54% (inactive) | 109% (inactive) | -62.7% (active) | -69% (active) | 1.96% (active) | -14.9% (active) | 5.08% (active) | -15.6% (active) | -17% (active) | 15.2% (inactive) | -16.2% (active) | 94.6% (inactive) | -49.5% (active) | -87.9% (active) | 94% (inactive) | 83.5% (inactive) | –
CCOC(=O)C1=C(C)NC(=O)NC1c1c(Cl)n(-c2ccccc2)c2ccccc12 (configuration not stated) | 102% (inactive) | 96.8% (inactive) | 92.7% (inactive) | 54.2% (inactive) | 98.9% (inactive) | 85.1% (inactive) | 70.7% (inactive) | 3.16% (active) | 78.8% (inactive) | 68.6% (inactive) | 68.4% (inactive) | 85.6% (inactive) | 84.7% (inactive) | 96% (inactive) | 85.9% (inactive) | 66.1% (inactive) | 69.2% (inactive) | 76.1% (inactive) | 85% (inactive) | –
CC(=NCc1ccccc1)c1ccc(O)cc1O | 107% (inactive) | 111% (inactive) | 91.8% (inactive) | 81.7% (inactive) | 92.8% (inactive) | 96.6% (inactive) | 107% (inactive) | 85% (inactive) | 89.7% (inactive) | 93.5% (inactive) | 96.6% (inactive) | 103% (inactive) | 104% (inactive) | 101% (inactive) | 103% (inactive) | 105% (inactive) | 103% (inactive) | 112% (inactive) | 98.4% (inactive) | –
O=C(NNc1ccccc1)c1ccccc1 | 81.5% (inactive) and 49.8% (inactive) | – | 84.5% (inactive) and 80% (inactive) | 51.1% (inactive) | 65.3% (inactive) | 57% (inactive) and 38.5% (inactive) | 22.7% (inactive) | – | 54.4% (inactive) and 41.3% (inactive) | 104% (inactive) | 82.2% (inactive) and 76.6% (inactive) | 106% (inactive) and 73.5% (inactive) | 77.2% (inactive) and 68.7% (inactive) | 94.5% (inactive) and 64.6% (inactive) | 95.5% (inactive) and 103% (inactive) | – | 81.4% (inactive) and 101% (inactive) | 90.8% (inactive) and 99.1% (inactive) | 64.3% (inactive) and 57.6% (inactive) | 118% (inactive) and 103% (inactive)
C=CCOc1ccc(/C=C2\SC(=S)N(CCc3ccc(O)cc3)C2=O)cc1 | 106% (inactive) | 91.4% (inactive) | – | 61.3% (inactive) | 106% (inactive) | 94% (inactive) | 71.2% (inactive) | 5.72% (active) | 40.4% (inactive) | 38.6% (inactive) | 76.8% (inactive) | 97.5% (inactive) | 110% (inactive) | 86.5% (inactive) | 115% (inactive) | 59.4% (inactive) | 100% (inactive) | 95% (inactive) | 98.9% (inactive) | 65.6% (inactive)
CCCCC#Cc1c(/C=C(\CCCC)SCC)n(C)c(=O)[nH]c1=O | 67.1% (inactive) | 104% (inactive) | – | 90.9% (inactive) | 104% (inactive) | 101% (inactive) | 102% (inactive) | 95% (inactive) | 62.1% (inactive) | 93.4% (inactive) | 85.5% (inactive) | 76.8% (inactive) | 99.3% (inactive) | 90.7% (inactive) | 106% (inactive) | 73.6% (inactive) | 88.5% (inactive) | 95.9% (inactive) | 95.6% (inactive) | 72% (inactive)
O=C(CCl)N(O)c1ccc(/C=C/c2ccccc2)cc1 | 88.1% (inactive) and 77.7% (inactive) | 81.7% (inactive) | – | 66.4% (inactive) and 65.2% (inactive) | 89.7% (inactive) and 81.1% (inactive) | 97.8% (inactive) and 87.6% (inactive) | 95.3% (inactive) and 91.1% (inactive) | -4.68% (active) and 10.3% (inactive) | 7.08% (active) and 12.4% (inactive) | 11% (inactive) | 72.7% (inactive) and 65.9% (inactive) | 63.1% (inactive) and 89.3% (inactive) | 109% (inactive) and 119% (inactive) | 103% (inactive) and 94.9% (inactive) | 101% (inactive) and 105% (inactive) | 70.9% (inactive) and 61.9% (inactive) | 98.7% (inactive) and 81.9% (inactive) | 107% (inactive) and 111% (inactive) | 86.3% (inactive) and 89.1% (inactive) | 69.2% (inactive) and 87.1% (inactive)
NS(=O)(=O)OCC1OC(n2cnc3cncnc32)C(O)C1O (configuration not stated) | 30.5% [0.1 µM] (inactive) and 21.3% [0.1 µM] (inactive) | 69.5% [0.1 µM] (inactive) | – | -2.13% [0.1 µM] (active) and 19.4% [0.1 µM] (inactive) | 18.5% [0.1 µM] (inactive) and 13% [0.1 µM] (inactive) | 13.3% [0.1 µM] (inactive) and 14.6% [0.1 µM] (inactive) | -34.9% [0.1 µM] (active) and 8.16% [0.1 µM] (active) | 11.4% [0.1 µM] (inactive) and -1.11% [0.1 µM] (active) | 0.572% [0.1 µM] (active) and -5.43% [0.1 µM] (active) | 2.84% [0.1 µM] (active) and 3.32% [0.1 µM] (active) | 25.1% [0.1 µM] (inactive) | 1.63% [0.1 µM] (active) and 1.09% [0.1 µM] (active) | 24.4% [0.1 µM] (inactive) and 6.91% [0.1 µM] (active) | 14.6% [0.1 µM] (inactive) and 11.4% [0.1 µM] (inactive) | 18.5% [0.1 µM] (inactive) and 21.6% [0.1 µM] (inactive) | 18% [0.1 µM] (inactive) and 48.5% [0.1 µM] (inactive) | 38.6% [0.1 µM] (inactive) and 28.1% [0.1 µM] (inactive) | 55.8% [0.1 µM] (inactive) | -5.79% [0.1 µM] (active) and 4.02% [0.1 µM] (active) | -5.51% [0.1 µM] (active) and -5.14% [0.1 µM] (active)

— PubChem BioAssay (NCI)
